Sampled rows, rich in hits. Any-hit rate of the full collection: about 7.5%.
Vaccinia Venus – vaccinia inhibition (Venus reporter); AID 720580; hit rate 0.46% among 330,000; Potency, µM (highest dose often 36.5 µM), usual class: inhibitors; Vaccinia virus Venus reporter expression, fluorescence; calls by dose curve; tested in A549 cells; further: nearly all actives have a fitted effect of over 30% in size
FBPA Giardia inh – Giardia lamblia aldolase inhibition | purified Giardia FBPA | Potency, µM (highest dose often 59.6 µM), actives largely listed as inhibitors | hit rate 0.71% among 290,000 | AID 2451; further: nearly all actives have a fitted effect of over 55% in size
Target sequence (A8B2U2 whole entry, looked up): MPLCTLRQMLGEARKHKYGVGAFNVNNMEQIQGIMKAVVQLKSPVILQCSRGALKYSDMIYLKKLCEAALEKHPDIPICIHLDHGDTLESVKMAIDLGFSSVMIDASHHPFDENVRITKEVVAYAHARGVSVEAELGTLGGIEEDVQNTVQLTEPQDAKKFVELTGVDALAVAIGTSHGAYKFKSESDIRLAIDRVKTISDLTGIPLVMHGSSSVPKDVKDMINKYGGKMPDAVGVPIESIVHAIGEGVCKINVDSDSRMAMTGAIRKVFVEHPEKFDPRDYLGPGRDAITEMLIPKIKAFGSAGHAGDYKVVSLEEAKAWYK
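Giardia FBPA (40 nM reagent) was preincubated 10 min at RT with compound (up to 57.5 uM final), then substrate plus GAPDH/TPI/NAD/arsenate coupling system with diaphorase/resazurin was added; resorufin fluorescence (525/598 nm) was read after 20 min.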
HCV inhibitor – inhibitors of hepatitis C virus infection; Huh7.5.1 HCVcc-Cre infection, luciferase reporter, 44 h; Potency, µM (highest dose often 41.8 µM), most hits filed as inhibitors; hit rate 3.4% among 340,000
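Compounds are dispensed onto cells plated 4 h earlier at 1,000 per well, with HCVcc-Cre virus (about 0.5 moi) added next. Following 44 h of culture, luminescent signal is measured for 15 sec after 15 min with substrate at room temperature.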
FMDV inh – blocks foot and mouth disease virus. hit rate 1.2% among 410,000. FMDV antiviral cell-based qHTS. Potency, µM (titrated, usually from 57.9 µM), most hits filed as inhibitors. AID 1159524; calls by dose curve; tested in HEK293T cells; further: read-out not given here; nearly all actives have a fitted effect of over 45% in size
HCMV inh – inhibitors of human cytomegalovirus; HFF cells, HCMV-luciferase reporter, 72 h; stronger effect = lower value; activity change, negative = inhibition, % at 57.5 µM; hit rate 4.5% among 410,000; AID 1259415; in the data active means activity change below about -60%; inconclusive means no clear call, values can overlap the other calls; inactive means above about -39%
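Two-dose cell screen: HFF monolayers treated with compounds and infected with luciferase-expressing HCMV at 1 PFU/cell, 72 h at 37C, then lysed for luciferase measurement.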
VACV mCherry inh – inhibitors of vaccinia virus infection (mCherry reporter signal). Vaccinia virus mCherry reporter infection, fluorescence. Potency, µM (titrated, usually from 36.5 µM), usual class: inhibitors. hit rate 0.63% among 310,000. AID 720579; calls by dose curve; tested in A549 cells; further: nearly all actives have a fitted effect of over 35% in size
Hits are given with their value; [ ] = another dose, or the depositor's remark. Unless noted, the call rests on the fitted dose curve; in most records, active means well fitted curve in the direction sought with a large enough effect; inconclusive means small, poorly fitted or top-dose-only effect, or another doubt; inactive means no such curve, though single readings can be large; an effect the other way counts as inactive or inconclusive.

`COc1ccc(Nc2nc(-c3cccs3)cs2)c(OC)c1` gave FBPA Giardia inh inconclusive, HCV inhibitor 10µM, FMDV inh inactive and HCMV inh inactive.
Screening Cc1ccc(C)c(S(=O)(=O)N2CCN(C(=O)c3ccc(N4CCCC4)c([N+](=O)[O-])c3)CC2)c1 returned Vaccinia Venus inactive, FBPA Giardia inh inactive, HCV inhibitor inactive, FMDV inh inactive, HCMV inh inactive and VACV mCherry inh inactive.
COc1ccc(/C=C/c2nc(C)c(-c3ccccc3)c(=O)[nH]2)cc1OC was read as FBPA Giardia inh inactive, HCV inhibitor inactive, FMDV inh inactive and HCMV inh -65.
Screening O=C(C[n+]1cccc2cccc(O)c21)c1ccccc1 returned Vaccinia Venus inactive and VACV mCherry inh inactive.
NCC(O)c1ccc(O)c(O)c1 (stereo not given) was read as Vaccinia Venus inactive, FBPA Giardia inh inconclusive, HCV inhibitor inactive, FMDV inh inactive, HCMV inh inactive and VACV mCherry inh inactive.
`CCc1c(C#N)c(SCCC(=O)Nc2ccc(C)cc2)nc2c1C(=O)CC(C)(C)C2` gave Vaccinia Venus inactive, FBPA Giardia inh inactive, HCV inhibitor 8.91µM, FMDV inh inactive and HCMV inh inactive.
Screening CCCc1c(NC(=O)Nc2ccc(F)cc2)cnn1-c1ccccc1 returned FBPA Giardia inh inactive, HCV inhibitor inactive, FMDV inh inactive and HCMV inh -67.
Cc1ccc(S(=O)(=O)CCSc2n[nH]c(=O)n2-c2ccc3c(c2)OCCO3)cc1 was read as FBPA Giardia inh inactive, HCV inhibitor inconclusive, FMDV inh inactive and HCMV inh inactive.
CC(=O)c1cccc(NC(=O)c2cc(-c3ccc4c(c3)OCCO4)on2)c1 was read as Vaccinia Venus inactive, FMDV inh inactive, HCMV inh inactive and VACV mCherry inh inactive.
`COc1ccc(CNC(=O)N2CCN(c3cccc(Cl)c3)CC2)cc1OC` gave Vaccinia Venus inactive, FBPA Giardia inh inactive, HCV inhibitor inconclusive, FMDV inh inconclusive, HCMV inh inactive and VACV mCherry inh inactive.
For COc1ccc(-c2cc(NC=O)c3ncc(-c4ccc(OC)c(OC)c4)n3c2)cn1 the results were HCMV inh inactive.
`O=[N+]([O-])c1cc(Cl)c(O)c2ncccc12` gave Vaccinia Venus inconclusive, FBPA Giardia inh inconclusive, HCV inhibitor inactive, FMDV inh inactive, HCMV inh -98 and VACV mCherry inh inconclusive.
Screening COc1cc(/C=C2\SC(=S)N(CC(=O)Nc3ccc(O)cc3)C2=O)cc(OC)c1OC returned FBPA Giardia inh inactive, HCV inhibitor inactive, FMDV inh inactive and HCMV inh -75.3.
Screening COc1ccccc1OCC(=O)NNC(=O)C1CCN(c2ncnc3sc(C)c(C)c23)CC1 returned HCV inhibitor 11µM, FMDV inh 18µM and HCMV inh inactive.
Nc1ccc(-c2nc3ccc(N)cc3s2)cc1 was read as Vaccinia Venus inactive, FBPA Giardia inh inactive, HCV inhibitor inconclusive, FMDV inh inactive, HCMV inh inactive and VACV mCherry inh inactive.
For O=C(CCC1CCCC1)Nc1ccc([N+](=O)[O-])cn1 the results were Vaccinia Venus inactive, FBPA Giardia inh inactive, HCV inhibitor inactive, FMDV inh inactive, HCMV inh inactive and VACV mCherry inh inactive.
O=C1Nc2cc(C(=O)NCCCN3CCOCC3)ccc2S/C1=C/c1ccccc1F was read as HCV inhibitor 8.9µM, FMDV inh inconclusive and HCMV inh inactive.
`O=C1NN(c2ccc(F)c(Cl)c2)C(=O)/C1=C\c1cccc(OC(=O)c2cccs2)c1` gave Vaccinia Venus inactive, FBPA Giardia inh inactive, HCV inhibitor inactive, FMDV inh 28µM and HCMV inh inactive.
Screening Cc1cccc(NS(=O)(=O)c2ccc(C)c(C(=O)OCC(=O)Nc3cc(C)on3)c2)c1 returned Vaccinia Venus inactive, FBPA Giardia inh inactive, HCV inhibitor inactive, FMDV inh inactive, HCMV inh inactive and VACV mCherry inh 22µM.
For COc1cccc(-c2nc(C(=O)NCCCN3CCOCC3)cc3c2[nH]c2ccccc23)c1 the results were Vaccinia Venus inactive, FBPA Giardia inh inactive, HCV inhibitor 11µM, FMDV inh inactive, HCMV inh -74 and VACV mCherry inh inconclusive.
For CC1CCN(c2nc3ccc(C(=O)O)cc3s2)CC1 the results were Vaccinia Venus inactive, FBPA Giardia inh inactive, HCV inhibitor inactive, FMDV inh inconclusive, HCMV inh -78 and VACV mCherry inh inactive.
For O=C(N/N=C/c1c[nH]c2ccccc12)c1ccc(Cl)cc1 the results were Vaccinia Venus inactive, FBPA Giardia inh inactive, HCV inhibitor inconclusive, FMDV inh inactive, HCMV inh inactive and VACV mCherry inh inactive.
Screening CC(=O)c1c(C(C)=O)c(C)n(Cc2ccccc2)c1C returned Vaccinia Venus inactive, FBPA Giardia inh inactive, HCV inhibitor inactive, FMDV inh inactive, HCMV inh inactive and VACV mCherry inh inactive.
COc1ccc2cc3c(N)nn(C(=O)c4ccccc4[N+](=O)[O-])c3nc2c1 was read as Vaccinia Venus inactive, FBPA Giardia inh inactive, HCV inhibitor inconclusive, FMDV inh inactive, HCMV inh -70.0 and VACV mCherry inh inactive.
For COc1ccc(Nc2nc(-c3cccs3)cs2)cc1 the results were FBPA Giardia inh inactive, HCV inhibitor inactive, FMDV inh inactive and HCMV inh inactive.
Screening CCCCN(Cc1nc2ccccc2c(=O)[nH]1)C(=O)CN1C(=O)NC2(CCCCC2)C1=O returned HCV inhibitor inactive, FMDV inh inactive and HCMV inh inactive.
Screening O=C(Cn1ncc2ccc(Cl)cc21)NCc1ccc(F)cc1 returned Vaccinia Venus inactive, FMDV inh inactive, HCMV inh inactive and VACV mCherry inh inactive.
For N#Cc1cc2c(nc1SCC(=O)Nc1ccc(Cl)c(C(F)(F)F)c1)C1CCN2CC1 the results were Vaccinia Venus inconclusive, FMDV inh inactive, HCMV inh -68.4 and VACV mCherry inh inactive[7.34 µM].
Clc1ccc(-n2nnnc2-c2cnc(-c3ccncc3)nc2-c2cccs2)cc1 was read as FBPA Giardia inh inactive, HCV inhibitor 22µM, FMDV inh inactive and HCMV inh -62.
Cc1cc(C)c2c(n1)sc1c(=O)n(-c3cc(Cl)ccc3C)nnc12 was read as Vaccinia Venus inactive, FMDV inh inactive, HCMV inh -60.4 and VACV mCherry inh inconclusive.
Screening COc1ccc2cc3c(N)nn(C(=O)c4ccc(Cl)c([N+](=O)[O-])c4)c3nc2c1 returned Vaccinia Venus inactive, FBPA Giardia inh inactive, HCV inhibitor inactive, FMDV inh inactive, HCMV inh -90.9 and VACV mCherry inh inactive.
For O=c1[nH]c(CN(CCc2ccccc2)S(=O)(=O)c2ccc(Cl)cc2)nc2ccccc12 the results were Vaccinia Venus inactive, FBPA Giardia inh inactive, HCV inhibitor inactive, FMDV inh inactive, HCMV inh inactive and VACV mCherry inh inactive.
